These results are taken from PubChem BioAssay (NCATS).

Unmarked numbers belong to inactive results. Results filed as inconclusive are left out. Calls of active or inactive are those of the source. Unless noted, calls follow the shape of the dose curve; as a rule, active = well fitted curve in the direction sought with a large enough effect; inconclusive = small, poorly fitted or top-dose-only effect, or another doubt; inactive = no such curve, though single readings can be large; an effect the other way counts as inactive or inconclusive. Where only a bound is given, the exact number is not on record here.

Test [1] deals with Zika virus NS2B-NS3 protease. Kind of test: Primary screen GU AMC qHTS for Zika virus inhibitors (AID 1347154).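 Also: 0% = no-inhibitor control and -100% = no-enzyme control; nearly all actives have a fitted effect of over 70% in size.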 The method in brief:
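Unlinked Zika NS2B hydrophilic domain/NS3 protease domain noncovalent complex (25 nM final) in 10 mM Tris-HCl pH 8.0, 0.01% Tween 20, with AMC peptide substrate. Fluorescence (ex 340, em 450 nm) change over 15 min, room temperature; percent inhibition fitted to 4-parameter Hill equation.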
(In general: qHTS replaces the single test concentration by a dilution series.)

For test [2], the target named is Glucocorticoid receptor (Homo sapiens) (UniProt P04150). Briefly: GR-GFP Redistribution (AID 450;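 active = compounds whose dose series gives a full or clear partial fitted curve of increased nuclear translocation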; also: potency is read from the fitted curve at half-maximal effect). The settings on record: U2OS GR-GFP nuclear translocation, laser cytometry, 2 h.
Sequence of Glucocorticoid receptor (Homo sapiens) (P04150 whole entry, looked up, the tested form may be a part): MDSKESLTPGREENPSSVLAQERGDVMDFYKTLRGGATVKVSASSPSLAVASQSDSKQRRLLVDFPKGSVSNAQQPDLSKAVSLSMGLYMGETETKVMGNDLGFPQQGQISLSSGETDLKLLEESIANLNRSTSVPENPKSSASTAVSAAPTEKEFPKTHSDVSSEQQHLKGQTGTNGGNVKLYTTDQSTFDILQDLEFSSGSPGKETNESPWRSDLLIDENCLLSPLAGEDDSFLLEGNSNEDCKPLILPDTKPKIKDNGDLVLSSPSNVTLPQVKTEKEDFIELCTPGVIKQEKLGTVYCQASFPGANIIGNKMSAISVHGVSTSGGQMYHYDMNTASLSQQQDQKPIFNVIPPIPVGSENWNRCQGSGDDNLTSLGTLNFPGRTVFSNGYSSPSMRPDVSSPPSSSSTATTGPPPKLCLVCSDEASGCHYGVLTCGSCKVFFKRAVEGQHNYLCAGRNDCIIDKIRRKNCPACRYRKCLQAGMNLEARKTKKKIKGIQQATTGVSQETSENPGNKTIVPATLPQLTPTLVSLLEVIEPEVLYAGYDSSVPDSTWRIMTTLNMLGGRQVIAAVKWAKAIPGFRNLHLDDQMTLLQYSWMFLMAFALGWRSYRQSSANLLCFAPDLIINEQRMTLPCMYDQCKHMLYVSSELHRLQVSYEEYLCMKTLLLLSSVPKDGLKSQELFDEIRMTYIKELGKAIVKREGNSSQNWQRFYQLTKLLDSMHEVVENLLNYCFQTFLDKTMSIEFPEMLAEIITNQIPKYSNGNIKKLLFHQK
Test [3] has the same target. Kind of test: GR-EFC Redistribution (AID 451; calls by dose curve; also: potency is read from the fitted curve at half-maximal effect). The settings on record: CHO-K1 GR-EFC translocation, beta-gal luminescence, 2 h. The method in brief: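 CHO-K1 cells stably expressing nuclear-localized β-gal enzyme acceptor and GR fused C-terminally to the enzyme donor fragment; ligand-driven nuclear translocation restores β-gal by complementation. Compounds titrated up to 46 uM final, 2 h at 37 °C; luminescence read.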

Test [4] concerns the target Mitogen-activated protein kinase 10 (Mus musculus) (UniProt Q61831). Kind of test: JNK3 AlphaScreen Assay (AID 530; active = well fitted curve in either direction with a large enough effect, not every such curve was filed as active;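 also: kinase came from lysate of stimulated human HepG2 cells; signal reports phosphorylation of biotinylated GST-cJun 1-79 at Ser73 with 10 µM ATP; series mostly up to about 57 µM; % is scaled to controls: 0 for no effect and ±100 for the full control effect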). The method in brief:
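Inhibitors reduce antibody binding to phosphorylated biotin-cJun, lowering AlphaScreen luminescence. Lysates from HepG2 cells pre-activated by IL-1beta plus TNF-alpha supplied JNK3; compounds were titrated.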
A general note: In Alpha technology, singlet oxygen from a donor bead excites a nearby acceptor bead.

Test [5] is described as follows: Validation of Assay for Modulators of Lamin A Splicing (AID 1459; active = well fitted curve in the direction sought with a large enough effect in the signal ratio; the % refers to the signal ratio;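 also: cells exposed to compound for two days before reading; 0% is about no effect; ratio rise marks activators and ratio drop marks inhibitors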). The method in brief:
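HeLa S3 lamin A-EGFP/DsRed2 stable clone, 600 cells/well, Opti-MEM 2% FBS; compounds by pin tool; 48 hrs, 37 °C/5% CO2; Acumen 488 nm scan, objects 10-100 um; GFP/RFP intensity ratio.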

Test [6] has as its target DNA repair nuclease/redox regulator APEX1 (Homo sapiens) (UniProt P27695). Briefly: qHTS Validation Assay for Inhibitors of the Human Apurinic/apyrimidinic Endonuclease 1 (APE1) (AID 1705;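 also: TAMRA fluorescence gain over two minutes as APE1 cuts a quenched THF abasic duplex; series mostly up to about 57 µM; % is scaled to controls: 0 for no effect and ±100 for the full control effect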). The method in brief: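 qHTS, 1536-well. APE1 + cpd 15 min RT → 50 nM TAMRA/BHQ-2 THF-abasic dsDNA substrate → kinetic fluorescence, 3 reads/60 s; delta(read3−read1) = reaction progress. No-enzyme buffer = negative control.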

Test [7] can be described thus: qHTS for differential inhibitors of proliferation of Plasmodium falciparum line 7G8 (AID 1815).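 Also: potency is read from the fitted curve at half-maximal effect; parasite growth measured after three days of incubation.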
A short description of test [8]: qHTS for differential inhibitors of proliferation of Plasmodium falciparum line GB4 (AID 1816).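 Also: potency is read from the fitted curve at half-maximal effect; parasite growth measured after 72 h incubation.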 The note with it: Potency: Plasmodium falciparum GB4 proliferation inhibition.
The nature of test [9]: qHTS for differential inhibitors of proliferation of Plasmodium falciparum line 3D7 (AID 1876). Also: potency is read from the fitted curve at half-maximal effect.
Test [10] can be described thus: qHTS for differential inhibitors of proliferation of Plasmodium falciparum line D10 (AID 1877).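 Also: potency is read from the fitted curve at half-maximal effect; parasites grown with compound for 72 h before DNA staining.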
Test [11] is described as follows: qHTS for differential inhibitors of proliferation of Plasmodium falciparum line Dd2 (AID 1882). Also: potency is read from the fitted curve at half-maximal effect; nearly all actives have a fitted effect of over 65% in size. The settings on record: Potency: Plasmodium falciparum Dd2 proliferation inhibition. The method in brief:
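Dd2-infected erythrocytes (0.3% parasitemia, 2.5% hematocrit final) incubated with compound 72 h at 37 C, 5% CO2; lysed with saponin/Triton buffer containing SYBR Green I, incubated overnight in the dark, then read by fluorescence (485/535 nm). Normalized to 0.29 uM artemisinin and DMSO.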

The nature of test [12]: qHTS for differential inhibitors of proliferation of Plasmodium falciparum line W2 (AID 1883).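 Also: potency is read from the fitted curve at half-maximal effect; parasites grown with compound for 72 h before lysis and staining.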 The note with it: Potency: Plasmodium falciparum W2 proliferation inhibition.
A short description of test [13]: qHTS for differential inhibitors of proliferation of Plasmodium falciparum line HB3 (AID 1886).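 Also: potency is read from the fitted curve at half-maximal effect; parasites grown with compound for 72 h before SYBR Green readout.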 The note with it: Potency: Plasmodium falciparum HB3 proliferation inhibition.
Test [14] has as its target ATP-dependent DNA helicase Q1 (Homo sapiens) (UniProt P46063). Briefly: qHTS Validation Assay for Inhibitors of RecQ-Like Dna Helicase 1 (RECQ1) (AID 2353).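 Also: plate controls were DMSO vehicle for no effect and enzyme-free control for full effect.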 The method in brief: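 50 nM RECQ1T1 preincubated 15 min with compound in Tris pH 8.0 buffer with MgCl2, DTT, Tween-20 and 2.5 ug/ml poly(dI-dC); started with 200 nM TAMRA/BHQ-2 forked duplex and 2 mM ATP. Unwinding read as fluorescence (525/598 nm), two reads 2 h apart.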

Test [15] concerns the target M-phase phosphoprotein 8 (Homo sapiens) (UniProt Q99549). Briefly: qHTS Validation Assay for Inhibitors for MPP8 Chromodomain Interactions with Methylated Histone Tails (AID 488949).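 Also: 50 nM MPP8 with 50 nM peptide preformed then compounds added for 30 min; AlphaScreen signal from MPP8 chromodomain bound to biotinylated H3K9me3 peptide; top concentration of the series differs between compounds; % is scaled to controls: 0 for no effect and ±100 for the full control effect; nearly all actives have a fitted effect of over 55% in size.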 The method in brief: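 50 nM MPP8 + 50 nM b-H3K9me3 peptide, PBS pH 7.4/0.01% Tween-20, 30 min RT; + cpd 30 min RT; + AlphaScreen donor/Ni-chelate acceptor beads 10 ug/mL final, 30 min dark; luminescence read.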

In test [16] the target is Thyrotropin receptor (Homo sapiens) (UniProt P16473). Briefly: qHTS Assay for Antagonists of the Thyroid Stimulating Hormone Receptor (AID 488980). Also: series mostly up to about 58 µM; 0% is about no effect. The method in brief:
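Readout is cAMP by HTRF competition between cellular cAMP and cAMP-d2 for a cryptate-labelled antibody. Antagonism was assessed in TSHR-transfected HEK293 cells stimulated with 4 nM TSH (EC80, final) in the presence of RO 20-1724.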

The target of test [17] is Thyrotropin-releasing hormone receptor (Homo sapiens) (UniProt P34981). Briefly: qHTS for Small Molecule Agonists and Allosteric Enhancers of Human TRH Receptor: Validation Screen for Agonists (AID 493127;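 active = calcium activation more than 3 SD above the typical response in the agonist read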; also: 0% is about no effect). The note with it: TRH receptor agonist cell assay; at 2 µM; stronger effect = higher value. The method in brief:
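TRHR cells loaded with fluo-8 calcium dye; FDSS kinetic fluorescence (Ex 480/Em 530) read at 1 s/cycle after 23 nL compound addition. Agonist-mode calcium response recorded before the 10 nM TRH (EC20) addition.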

For test [18], the target named is Galactokinase (Homo sapiens) (UniProt P51570). Kind of test: qHTS Validation Assay for Inhibitors of Human Galactokinase (GALK) (AID 493189). Also: 0% is about no effect. The method in brief: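 5 nM GALK / 100 uM galactose / 35 uM ATP, 20 mM HEPES pH8.0, 5 mM MgCl2, 60 mM NaCl, 1 mM DTT, 0.01% BSA (final). RT 1 h; Kinase-Glo Plus luminescence.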
Sequence of Galactokinase (Homo sapiens) (P51570 whole entry, looked up): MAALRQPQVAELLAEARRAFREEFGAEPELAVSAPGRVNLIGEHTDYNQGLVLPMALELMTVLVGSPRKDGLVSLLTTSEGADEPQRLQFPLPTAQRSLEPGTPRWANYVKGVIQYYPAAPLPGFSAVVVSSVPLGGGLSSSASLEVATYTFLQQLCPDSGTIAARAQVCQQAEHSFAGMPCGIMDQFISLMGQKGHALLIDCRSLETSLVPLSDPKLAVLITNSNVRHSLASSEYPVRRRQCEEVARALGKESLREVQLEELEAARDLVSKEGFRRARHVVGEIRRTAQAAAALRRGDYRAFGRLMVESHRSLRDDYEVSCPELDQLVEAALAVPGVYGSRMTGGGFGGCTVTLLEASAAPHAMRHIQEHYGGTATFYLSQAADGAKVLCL
Test [19] has as its target DNA dC->dU-editing enzyme APOBEC-3G (Homo sapiens) (UniProt Q9HC16). Briefly: qHTS for inhibitors of Vif-A3G interactions: Validation (AID 588379). Also: 0% is about no effect. The method in brief: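 HeLa cells stably expressing Vif and A3G-eYFP, 700 cells/well, incubated overnight at 37 deg C, then exposed to compound overnight at 37 deg C. Inhibition of Vif-mediated degradation read as increased yellow fluorescence (Ex 488/Em 500-530) by laser-scanning cytometry.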

Test [20] has as its target Voltage-gated inwardly rectifying potassium channel KCNH2 (Homo sapiens) (UniProt Q12809). Briefly: qHTS Assay for Small Molecule Inhibitors of the Human hERG Channel Activity (AID 588834).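 Also: potency is read from the fitted curve at half-maximal effect; lower thallium flux fluorescence means stronger hERG block; nearly all actives have a fitted effect of over 50% in size.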 The method in brief: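 hERG-BacMam U2OS, 2000 cells/well; 0.7X FluxOR loading 1 hr RT dark; cpd ~10 min 37 °C; stim buffer; FDSS fluorescence 2 min @ 1 s; AC50 Hill fit.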
A short description of test [21]: Primary qHTS for small molecule stabilizers of the endoplasmic reticulum resident proteome: Secreted ER Calcium Modulated Protein (SERCaMP) assay (AID 1508630). Also: % is scaled to controls: 0 for no effect and ±100 for the full control effect. The method in brief:
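GLuc-SERCaMP-expressing SH-SY5Y cells, pretreated 16 h with compound, are challenged with thapsigargin to empty ER calcium stores; after 4 h, coelenterazine is added directly to the medium and luminescence is imaged.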

Sequence of Thyrotropin-releasing hormone receptor (Homo sapiens) (P34981 whole entry, looked up): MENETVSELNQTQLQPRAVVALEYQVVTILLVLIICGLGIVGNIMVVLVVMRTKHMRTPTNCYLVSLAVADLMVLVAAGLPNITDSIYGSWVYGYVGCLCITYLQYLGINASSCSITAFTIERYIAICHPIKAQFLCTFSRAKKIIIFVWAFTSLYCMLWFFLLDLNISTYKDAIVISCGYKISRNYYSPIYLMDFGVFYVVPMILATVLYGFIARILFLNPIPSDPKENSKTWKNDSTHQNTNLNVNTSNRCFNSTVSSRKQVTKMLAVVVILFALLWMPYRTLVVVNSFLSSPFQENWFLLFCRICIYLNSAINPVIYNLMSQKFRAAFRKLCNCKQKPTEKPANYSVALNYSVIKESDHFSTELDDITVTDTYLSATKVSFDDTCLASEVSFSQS
Sequence of ATP-dependent DNA helicase Q1 (Homo sapiens) (P46063 whole entry, looked up): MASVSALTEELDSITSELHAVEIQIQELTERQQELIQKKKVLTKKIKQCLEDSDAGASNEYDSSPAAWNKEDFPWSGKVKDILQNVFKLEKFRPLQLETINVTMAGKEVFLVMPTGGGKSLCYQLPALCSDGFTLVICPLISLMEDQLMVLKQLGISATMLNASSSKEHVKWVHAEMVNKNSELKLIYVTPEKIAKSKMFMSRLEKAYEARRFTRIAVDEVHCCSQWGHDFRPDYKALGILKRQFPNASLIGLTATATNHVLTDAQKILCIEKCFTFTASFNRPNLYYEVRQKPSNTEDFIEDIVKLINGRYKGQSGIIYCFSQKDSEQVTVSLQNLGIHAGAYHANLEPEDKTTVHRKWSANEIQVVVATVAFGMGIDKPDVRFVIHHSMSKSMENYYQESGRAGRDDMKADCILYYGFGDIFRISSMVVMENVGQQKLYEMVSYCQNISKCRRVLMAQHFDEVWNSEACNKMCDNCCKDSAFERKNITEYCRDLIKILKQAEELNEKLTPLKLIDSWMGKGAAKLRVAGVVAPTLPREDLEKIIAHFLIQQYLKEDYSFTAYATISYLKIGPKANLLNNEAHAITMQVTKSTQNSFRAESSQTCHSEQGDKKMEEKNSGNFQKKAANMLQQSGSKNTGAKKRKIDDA
Sequence of DNA dC->dU-editing enzyme APOBEC-3G (Homo sapiens) (Q9HC16 whole entry, looked up): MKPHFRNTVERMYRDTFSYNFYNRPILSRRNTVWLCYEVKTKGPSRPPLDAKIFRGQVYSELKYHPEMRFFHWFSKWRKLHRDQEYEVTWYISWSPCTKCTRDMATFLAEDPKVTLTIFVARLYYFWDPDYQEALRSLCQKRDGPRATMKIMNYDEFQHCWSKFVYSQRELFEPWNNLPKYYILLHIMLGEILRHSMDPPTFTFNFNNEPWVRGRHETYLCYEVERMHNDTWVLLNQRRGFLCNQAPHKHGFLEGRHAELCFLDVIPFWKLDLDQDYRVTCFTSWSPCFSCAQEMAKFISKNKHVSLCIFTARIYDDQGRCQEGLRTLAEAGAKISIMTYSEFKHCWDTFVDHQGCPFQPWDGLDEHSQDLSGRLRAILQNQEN
Sequence of Thyrotropin receptor (Homo sapiens) (P16473 whole entry, looked up): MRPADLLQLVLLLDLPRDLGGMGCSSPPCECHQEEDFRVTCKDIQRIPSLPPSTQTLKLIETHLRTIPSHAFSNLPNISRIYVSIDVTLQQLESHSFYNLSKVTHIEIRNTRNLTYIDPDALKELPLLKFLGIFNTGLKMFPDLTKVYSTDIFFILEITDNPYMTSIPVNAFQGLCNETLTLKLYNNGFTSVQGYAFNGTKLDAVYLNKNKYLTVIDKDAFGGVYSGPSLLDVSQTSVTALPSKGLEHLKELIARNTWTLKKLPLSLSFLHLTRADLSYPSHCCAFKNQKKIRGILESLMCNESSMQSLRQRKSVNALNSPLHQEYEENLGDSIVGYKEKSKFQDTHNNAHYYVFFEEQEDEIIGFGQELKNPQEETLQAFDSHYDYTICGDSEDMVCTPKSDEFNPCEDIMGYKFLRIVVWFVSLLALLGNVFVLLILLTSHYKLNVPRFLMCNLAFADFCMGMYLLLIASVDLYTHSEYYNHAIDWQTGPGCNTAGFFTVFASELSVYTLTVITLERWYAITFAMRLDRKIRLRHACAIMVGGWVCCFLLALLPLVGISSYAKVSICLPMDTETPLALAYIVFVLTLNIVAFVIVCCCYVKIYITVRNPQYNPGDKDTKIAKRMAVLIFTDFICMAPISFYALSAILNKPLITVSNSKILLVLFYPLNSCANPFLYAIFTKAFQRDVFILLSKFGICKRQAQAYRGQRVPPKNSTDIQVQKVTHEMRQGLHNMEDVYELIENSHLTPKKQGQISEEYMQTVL
Sequence of Voltage-gated inwardly rectifying potassium channel KCNH2 (Homo sapiens) (Q12809 whole entry, looked up): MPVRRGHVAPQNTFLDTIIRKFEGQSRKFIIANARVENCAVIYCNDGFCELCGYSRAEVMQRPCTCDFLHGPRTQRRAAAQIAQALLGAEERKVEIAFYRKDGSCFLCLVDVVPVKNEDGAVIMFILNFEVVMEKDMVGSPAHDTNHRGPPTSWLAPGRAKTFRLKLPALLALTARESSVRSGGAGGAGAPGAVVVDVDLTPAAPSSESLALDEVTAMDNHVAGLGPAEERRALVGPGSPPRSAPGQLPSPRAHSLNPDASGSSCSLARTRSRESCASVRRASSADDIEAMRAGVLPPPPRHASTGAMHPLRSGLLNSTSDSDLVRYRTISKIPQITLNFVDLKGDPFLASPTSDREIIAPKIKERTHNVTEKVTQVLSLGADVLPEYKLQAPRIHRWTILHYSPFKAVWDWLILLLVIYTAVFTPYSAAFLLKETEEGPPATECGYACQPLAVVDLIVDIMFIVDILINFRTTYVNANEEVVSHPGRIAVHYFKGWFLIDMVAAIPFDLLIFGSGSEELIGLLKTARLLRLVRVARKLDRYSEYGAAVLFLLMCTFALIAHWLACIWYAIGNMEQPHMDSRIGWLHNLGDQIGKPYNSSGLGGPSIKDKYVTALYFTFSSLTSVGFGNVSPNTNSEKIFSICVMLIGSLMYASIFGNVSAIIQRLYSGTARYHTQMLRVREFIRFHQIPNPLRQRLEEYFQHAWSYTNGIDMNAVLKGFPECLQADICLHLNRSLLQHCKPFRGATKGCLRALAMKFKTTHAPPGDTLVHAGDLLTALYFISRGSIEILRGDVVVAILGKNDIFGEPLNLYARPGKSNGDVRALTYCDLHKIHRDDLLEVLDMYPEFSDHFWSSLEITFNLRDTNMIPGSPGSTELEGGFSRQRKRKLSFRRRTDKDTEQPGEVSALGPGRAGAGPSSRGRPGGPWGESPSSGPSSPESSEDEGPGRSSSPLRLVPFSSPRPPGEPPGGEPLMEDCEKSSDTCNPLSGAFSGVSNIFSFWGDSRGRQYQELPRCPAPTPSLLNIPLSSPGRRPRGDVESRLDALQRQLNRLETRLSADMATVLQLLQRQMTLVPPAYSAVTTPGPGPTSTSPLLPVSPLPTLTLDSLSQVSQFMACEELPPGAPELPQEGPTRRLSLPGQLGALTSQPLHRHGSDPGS
Sequence of DNA repair nuclease/redox regulator APEX1 (Homo sapiens) (P27695 whole entry, looked up): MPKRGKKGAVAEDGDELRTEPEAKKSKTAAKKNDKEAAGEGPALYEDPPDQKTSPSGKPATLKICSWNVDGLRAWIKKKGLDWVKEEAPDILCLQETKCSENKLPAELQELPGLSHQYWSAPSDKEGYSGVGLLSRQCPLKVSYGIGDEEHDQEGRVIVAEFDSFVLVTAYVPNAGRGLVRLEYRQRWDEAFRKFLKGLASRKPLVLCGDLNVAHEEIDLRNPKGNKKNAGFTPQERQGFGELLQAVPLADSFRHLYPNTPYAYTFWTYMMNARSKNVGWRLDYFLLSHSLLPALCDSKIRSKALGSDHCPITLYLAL

Consider `NC(C(=O)O)c1ccc(P(=O)(O)O)cc1` (configuration not stated), for which, in test [1], the Potency result is “inactive”.
Consider `FC(F)(F)c1cc(CO[C@H]2CCCN[C@H]2c2ccccc2)cc(C(F)(F)F)c1`, for which the Potency in [2] was more than 46 µM; in [3], more than 46 µM; in test [7], 7.94 µM (active); in test [8] it was 11.2 µM (active); in [9], 11.2 µM (active); in test [10] it was 11.2 µM (active). Further, the Potency in [11] was 12.6 µM (active); in [12], 7.08 µM (active); in test [13], 12.6 µM (active); in test [20], 8.91 µM (active). The Potency entry in [4], in test [6], in [14], in test [15], in test [19] and in test [1] was “inactive” in each case. Besides, the Potency result in test [21] was “inactive”. For the same compound, the compound was classed as inactive in test [5], in test [16] and in [18]. Moreover, in test [17], the activation is 2.81%.
